# Tests used:
# [1] = target: T1, Aspartate--tRNA(Asp/Asn) ligase (Mycobacterium tuberculosis (strain ATCC 25618 / H37Rv)) (UniProt P9WFW3); test: Assay for Asp RNA synthetase-1 from Mycobacterium tuberculosis; format: functional; set-up: scale not given: direction of the effect not stated beside the values; conditions: 30 µM; further: in the data most compounds retested in dose-response had high values
# T1 sequence (whole entry): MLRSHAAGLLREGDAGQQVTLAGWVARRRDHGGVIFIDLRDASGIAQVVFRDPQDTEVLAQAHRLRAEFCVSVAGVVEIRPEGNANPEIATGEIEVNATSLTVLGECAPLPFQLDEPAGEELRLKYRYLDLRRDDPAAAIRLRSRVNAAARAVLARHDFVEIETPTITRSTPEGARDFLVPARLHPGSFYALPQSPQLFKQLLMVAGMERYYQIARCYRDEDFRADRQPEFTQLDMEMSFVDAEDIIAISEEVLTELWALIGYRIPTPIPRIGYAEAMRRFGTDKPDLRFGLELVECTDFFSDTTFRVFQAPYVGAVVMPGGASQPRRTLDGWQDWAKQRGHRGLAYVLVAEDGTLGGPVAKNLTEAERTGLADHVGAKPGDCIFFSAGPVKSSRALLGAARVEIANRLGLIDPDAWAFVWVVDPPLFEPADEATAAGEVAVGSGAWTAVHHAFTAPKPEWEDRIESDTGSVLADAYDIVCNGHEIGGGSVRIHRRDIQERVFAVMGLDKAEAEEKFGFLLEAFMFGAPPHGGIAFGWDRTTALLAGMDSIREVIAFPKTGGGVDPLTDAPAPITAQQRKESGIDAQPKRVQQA
# [2] = target: Shiga toxin 2 (Escherichia coli O157:H7) (UniProt P09385+P09386); test: E. coli 0.157:H7 Shiga Toxin SOP - stx2 screening assay; format: functional; set-up: scale not given: direction of the effect not stated beside the values; conditions: 30 µM
structure (smiles),measurement,setting,value
Cc1csc(Nc2nccnc2C2CCCN2C(=O)C(C)C)n1 (stereo not given),Percent Effect,[1],7.04%
same,Percent Effect,[2],13.1%
Cc1nsc(NC(=O)N2CCC(C(C)(C)O)CC2)n1,Percent Effect,[1],0.0141%
same,Percent Effect,[2],-27.4%
Fc1ccc(CNCC2OCCc3cn(CC4CC4)nc32)cc1 (stereo not given),Percent Effect,[1],-2.61%
same,Percent Effect,[2],-6.8%
NCCn1nc(C2CCN(C(=O)CC3CCCCC3)C2)c2nccnc21 (stereo not given),Percent Effect,[1],1.37%
same,Percent Effect,[2],-31.7%
COCCNC(=O)[C@@H]1CC[C@@H]2[C@@H](CCN2Cc2cnn(C)c2)O1,Percent Effect,[1],2.71%
same,Percent Effect,[2],-20.8%
CCN1CCN(S(=O)(=O)c2ncn(C)c2Cl)CC1,Percent Effect,[1],-2.51%
same,Percent Effect,[2],-7.16%
O=C(COCc1nc(-c2ccncc2)no1)N1CCCCCC1,Percent Effect,[1],10.6%
same,Percent Effect,[2],-22.7%
CNC(=O)[C@H]1CO[C@H]2CCN(Cc3ccc4ccccc4n3)C[C@H]2C1,Percent Effect,[1],2.46%
same,Percent Effect,[2],-3.36%
CC(=O)c1ccc(N2CCCC(CO)(CCOc3ccccc3)C2)nc1 (stereo not given),Percent Effect,[1],-2.11%
same,Percent Effect,[2],-9.89%
O=C(CCC1CCN(Cc2ncc[nH]2)CC1)Nc1ccccc1Cl,Percent Effect,[1],0.166%
same,Percent Effect,[2],-7.7%
CN(CCCNc1cc(N2CCCC2CO)ncn1)S(C)(=O)=O (stereo not given),Percent Effect,[1],7.01%
same,Percent Effect,[2],-30%
O=C(Cc1ccccc1)N1CCC2(CC(=O)N(c3cccc(F)c3)C2)C1 (stereo not given),Percent Effect,[1],-1.85%
same,Percent Effect,[2],10.2%
CN(C)C(=O)N1C[C@H]2CN(Cc3cccc(F)c3)C(=O)[C@H]2C1,Percent Effect,[1],-2.95%
same,Percent Effect,[2],-2.65%
CCC(CNC(=O)c1ccc(Br)o1)N1CCc2ccccc2C1 (stereo not given),Percent Effect,[1],1.73%
same,Percent Effect,[2],8.06%
Cc1nccn1C1CCCN(C(=O)C2=NN(C)C(=O)CC2)C1 (stereo not given),Percent Effect,[1],-1.52%
same,Percent Effect,[2],19%
O=C(c1ccncc1)N1CCC(c2nc(O)cc(-c3ccncc3)n2)C1 (stereo not given),Percent Effect,[1],-0.574%
same,Percent Effect,[2],1.62%
Cc1ncccc1NC(=O)[C@H]1C[C@@H]2CCN(Cc3nccs3)C[C@@H]2O1,Percent Effect,[1],-3.35%
same,Percent Effect,[2],0.675%
Cc1cc(CNC(=O)NC(C)c2ccc(N3CCOCC3)cc2)no1 (stereo not given),Percent Effect,[1],5.56%
same,Percent Effect,[2],-23.6%
Cc1ccc(-c2cc(C(=O)NC(C)C(=O)N3CCCCC3)on2)cc1 (stereo not given),Percent Effect,[1],2.34%
same,Percent Effect,[2],-5.52%
COCCn1ccc(NC(=O)Nc2cccnc2)n1,Percent Effect,[1],-2.04%
same,Percent Effect,[2],-43.4%
CC(C)C1CN(C(=O)c2ccc(N3CCCC3)nc2)CCS1 (stereo not given),Percent Effect,[1],12.9%
same,Percent Effect,[2],-43%
CCCc1noc(CN2CCCC2c2c(C)nn(C)c2OC)n1 (stereo not given),Percent Effect,[1],-5.33%
same,Percent Effect,[2],4.3%
Cc1nnc(CN2CCN(CCOc3ccccc3C#N)CC2)n1C,Percent Effect,[1],3.6%
same,Percent Effect,[2],3.89%
Cc1cc(C(C)NC(=O)N2CCC(n3cncn3)CC2)c(C)s1 (stereo not given),Percent Effect,[1],0.6%
same,Percent Effect,[2],6.48%
Cc1cnn(C2CCCN(C(=O)c3sccc3-n3cnnn3)C2)c1 (stereo not given),Percent Effect,[1],-2.01%
same,Percent Effect,[2],-40.9%
O=C(CCC1CCCC1)N1CCC(c2ncc3c(n2)CCNC3)CC1,Percent Effect,[1],-3.47%
same,Percent Effect,[2],-54.5%
Cc1cnc(N2CCC3(CCCN(c4ccc(C)nn4)C3)C2)nc1 (stereo not given),Percent Effect,[1],-0.547%
same,Percent Effect,[2],-25.4%
CC(=O)N1[C@H](Cn2cncn2)C[C@@H]2CN(S(C)(=O)=O)CC[C@@H]21,Percent Effect,[1],2.85%
same,Percent Effect,[2],-36.4%
O=C(Cn1c(=O)nc2n1C(=O)N(c1ccccc1)C2)Nc1ccccc1,Percent Effect,[1],-4%
same,Percent Effect,[2],16.3%
CN1CCN(C[C@@H]2OC[C@H]3CN(Cc4cccc(F)c4)CC[C@H]32)CC1,Percent Effect,[1],-1.14%
same,Percent Effect,[2],11.3%
Cc1nn(C)c(N(C)C)c1CNC1CCOc2c(F)cccc21 (stereo not given),Percent Effect,[1],-0.433%
same,Percent Effect,[2],30.8%
Cc1ccsc1[C@@H]1CCN(C(=O)CCC(=O)N2CCCCCC2)C[C@H]1O,Percent Effect,[1],-0.418%
same,Percent Effect,[2],-23.3%
Cc1cccc(C(=O)NCc2ccc(N3CCCCC3)nc2)n1,Percent Effect,[1],2.43%
same,Percent Effect,[2],-10.8%
CCc1noc(C)c1C(=O)N1CCCC1Cn1cc(C)cn1 (stereo not given),Percent Effect,[1],4.02%
same,Percent Effect,[2],31.4%
c1csc(CN2C[C@@H]3OCCN(CC4CCCO4)[C@@H]3C2)c1 (stereo not given in full),Percent Effect,[1],-2.14%
same,Percent Effect,[2],7.71%
Cc1ccc(NC2CCN(C(=O)Cc3csc(C)n3)CC2)nn1,Percent Effect,[1],4.42%
same,Percent Effect,[2],17.7%
Cc1nc(CN2CCN(C(=O)COCc3ccccc3)CC2)no1,Percent Effect,[1],-0.353%
same,Percent Effect,[2],-1.66%
CN(C)CCN(C)C(=O)c1cnc2c(c1)nc(-c1ccccc1Cl)n2C,Percent Effect,[1],7.01%
same,Percent Effect,[2],9.89%
CN(Cc1cccc(Cl)c1)S(=O)(=O)N1CCOCC1,Percent Effect,[1],2.4%
same,Percent Effect,[2],7.77%
CC(=O)N1CCN(Cn2nc(-c3ccc(F)cc3)oc2=O)CC1,Percent Effect,[1],0.698%
same,Percent Effect,[2],-18.6%
CCN(Cc1nc(C(C)C)no1)Cc1cccs1,Percent Effect,[1],0.386%
same,Percent Effect,[2],-23.8%
CN(Cc1ccc2c(c1)OCCO2)C(=O)NCCc1cnn(C)c1,Percent Effect,[1],3%
same,Percent Effect,[2],26.7%
CS(=O)(=O)NCCCN1CCCC1c1ccccc1 (stereo not given),Percent Effect,[1],2.4%
same,Percent Effect,[2],10%
Fc1cnc(N2CCCC3(CN(Cc4ccncc4)CCO3)C2)nc1 (stereo not given),Percent Effect,[1],7.9%
same,Percent Effect,[2],-0.17%
CC(O)CN1CCN(C(=O)c2cc3ccccc3c(=O)[nH]2)CC1 (stereo not given),Percent Effect,[1],0.869%
same,Percent Effect,[2],-10.8%

# Source: ChEMBL document CHEMBL3988442, “University of Dundee, Small-Polar-MMV Screening Library” (2021)
